Measured values reported in PubChem BioAssay AID720513 (Broad Institute, 2013).
Out of some 2,100 compounds screened, about 480 (23%) were called active. Inconclusive results (about 5%) are left out.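 How the source made its calls: active means fitted curve reaches 40% activation at or below the top valid concentration, in every replicate test; inconclusive means replicate tests disagree on the call; inactive means the rest, including activity in the opposite direction.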 The list is a sample of the results. Potency and affinity values are given separately.

Experiment: PGC1a acetylation increase, cellular AlphaLISA – cell-based, cherry-picked samples, set 6, dose response (AID 720513);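 further: cells made to overexpress flag tagged PGC1a plus GCN5 acetyltransferase by viral infection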
Settings: U2OS PGC1a acetylation AlphaLISA, overnight, 0 = neutral, -100 = inhibitor control; series mostly up to 19.5 µM; activation (acetylation increase): at the top concentration

Activation (acetylation increase), inactive:
C[C@@H]1CN([C@@H](C)CO)C(=O)c2cc(NC(=O)c3ccncc3)ccc2O[C@@H](C)CCCCO[C@@H]1CN(C)Cc1ccncc1 7.05%, CC(=O)Cc1nsc(NC(=O)c2cccc(F)c2)n1 -7.15%, CCCN1CCN(S(=O)(=O)c2ccc3c(c2)CC(C)N3C(=O)C2CC2)CC1 (configuration not stated) 15.8%, c1ccc2c(-c3nn4nnnc4c4ccccc34)cccc2c1 38.8%, COCCCNC(=O)c1ccc(CSCc2ccc(C)cc2)o1 -6.72%, COc1cccc(NC(=O)N(C)C[C@@H]2OCc3ccccc3-c3c(n(C)c4ccccc34)C(=O)N([C@@H](C)CO)C[C@H]2C)c1 -5.27% [at 21 µM], C[C@@H]1CN([C@H](C)CO)C(=O)c2cc(NC(=O)Cc3cn(C)c4ccccc34)ccc2O[C@@H]1CN(C)C(=O)Nc1ccccc1 5.4%, COc1ccc(-c2cnc3c(c2)C(=O)N([C@H](C)CO)C[C@@H](C)[C@@H](CN(C)C(=O)Nc2c(C)noc2C)O3)cc1 -25.8% [at 10 µM], O=C(C[C@@H]1CC[C@@H]2[C@H](COC[C@@H](O)CN2S(=O)(=O)c2ccc(Cl)cc2)O1)N[C@@H]1CCN(Cc2ccccc2)C1 3.06%, CC(Nc1ccccc1)c1cc(Cl)ccc1O (configuration not stated) -12.3%, O=C(c1ccc(N2CCCC2=O)cc1)N1CCCCCC1 30.5%, CO[C@H]1CN(C)C(=O)c2ccc(NC(=O)C3CCOCC3)cc2OC[C@@H](C)N(C)C[C@@H]1C 1.83%, COc1cc(NC(=O)CCN2CCN(C)CC2)cc(OC)c1 -15%, Cc1cc(F)cc(-c2cc(C(=O)NCc3ccccc3)[nH]n2)c1 17%, CCOc1c(Br)cc(/C=C2/SC(=O)N(CC(=O)N3CCCC3)C2=O)cc1OC -12.5%, O=C(CCN1C(=O)/C(=C/c2ccccc2)SC1=S)NCCCN1CCOCC1 1.04%, CC(/C=C1\SC(=O)N(CCCC(=O)O)C1=O)=C\c1ccccc1 1.4%, O=C1/C(=C\c2ccco2)SC(=S)N1Cc1ccccc1 4.17%, O=S(=O)(NCCSc1ccc(Cl)cc1)c1ccc(F)cc1 -13.2%, Cc1ccc(-c2ccc3c(c2)O[C@@H](CN(C)C(=O)C2CCCCC2)[C@H](C)CN([C@H](C)CO)S3(=O)=O)cc1 -79.6%, COc1ccc(NC(=O)N[C@H]2CC[C@H](CCn3cc(-c4ccccc4F)nn3)O[C@@H]2CO)cc1 11.2%, O=C(O)c1cccn1Cc1ccccc1F 15.5%, Cc1c(CNCCc2ccc(Cl)cc2)c(C(=O)O)c(C)n1-c1ccccc1 -14.6%, C[C@@H]1CCCCO[C@H](CN(C)Cc2ccc(C(F)(F)F)cc2)[C@H](C)CN([C@H](C)CO)C(=O)c2cc(NC(=O)Cc3ccccc3)ccc2O1 -25.4%, CC(C)NC(=O)c1c(O)c2ccccc2[nH]c1=O 11%, COc1ccc(S(=O)(=O)N(C)C[C@@H]2Oc3ccc(NS(=O)(=O)c4cn(C)cn4)cc3C(=O)N([C@H](C)CO)C[C@@H]2C)cc1 -1.19%, Cc1cc(NS(=O)(=O)c2ccc(NC(=O)CCCOc3ccccc3)cc2)no1 17.9%, CCOc1ccc(S(=O)(=O)/N=C(/Nc2ccc(C(C)=O)cc2)c2ccccc2)cc1 35.1%, NC(=NC(=O)c1ccccc1)N1CCOCC1 29%, Cc1ccccc1Nc1ncnc2c1cnn2-c1ccccc1 -4.46%, O=C(c1ccc(F)cc1)N(C(=O)c1ccc(F)cc1)c1ncccn1 -7.59%, O=S(=O)(c1ccc(Br)cc1)n1ccc2ccccc21 17.3%, COC(=O)Nc1ccc(S(=O)(=O)N(CCO)CC(F)(F)C(F)F)cc1 -6.68%, Cc1cc(C(=O)OCC(=O)N(C)c2ccccc2)ccc1[N+](=O)[O-] 10.2%, COC(=O)c1ccc(Cl)c(NC(C)=O)c1 14.3%, CCOc1cc(CNC2CCCC2)cc(Cl)c1OCc1ccc(F)cc1 -105%, O=C(C[C@@H]1CC[C@@H](NS(=O)(=O)c2ccc(F)cc2)[C@H](CO)O1)N1CCN(c2ccccc2)CC1 26.8%, O=C(C[C@H]1CC[C@@H](NS(=O)(=O)c2ccc(F)cc2)[C@H](CO)O1)N1CCN(c2ccccc2)CC1 24.9% [at 21 µM], C=CC[C@@H](CC(=O)N[C@@H](CO)Cc1ccccc1)C(=O)N[C@@H](COC(=O)[C@@H](CC=C)CC(=O)OC(C)(C)C)Cc1c[nH]c2ccccc12 22.7%, COc1ccc(NC(=O)Nc2ccc3c(c2)CC(=O)N([C@H](C)CO)C[C@H](C)[C@@H](CN(C)CC2CCCCC2)O3)cc1 19.9%, CNC(=O)COC(=O)c1cc(-c2ccco2)nc2ccccc12 21.4% [at 10 µM], Cc1nc(SCC(=O)OCc2ccccc2)c(C#N)c(-c2ccccc2)c1C(=O)Nc1ccccc1 10.7%, COCC(=O)N1CC(=O)N2[C@@H](CO)[C@H](c3ccc(-c4ccncc4)cc3)[C@@H]2C1 -19.7%, O=C(NCc1cccc(Cl)c1)c1ccc(-n2ccnc2)c2ccoc12 -31.3%, O=C(Nc1cccc(OC(F)(F)F)c1)c1ccc(-c2cccnc2)c2ccoc12 14.6%, CC(Oc1ccc2c3c(c(=O)oc2c1)CCC3)C(=O)N[C@@H](Cc1ccccc1)C(=O)O (some centres not stated) 2.57%, Nc1ncnc(NCc2ccc(F)cc2)c1[N+](=O)[O-] -6.18%, N#Cc1cccc(-c2ccc([C@@H]3[C@@H]4CN(S(=O)(=O)c5ccc(-c6ccccc6)cc5)C[C@H]3N4)cc2)c1 -102%, COc1cccc(S(=O)(=O)N2C[C@@H]3N[C@H](C2)C3c2ccc(-c3ccccc3C)cc2)c1 (some centres not stated) -19%, N#Cc1ccc(-c2ccc([C@@H]3[C@@H]4CN(S(=O)(=O)c5ccc(-c6ccccc6)cc5)C[C@H]3N4)cc2)cc1 -96.9% [at 21 µM], COc1cccc(-c2ccc(C3[C@@H]4CN(C(=O)C5CC5)C[C@H]3N4)cc2)c1 (some centres not stated) -20.8%, O=C(C1CCCCC1)N1C[C@@H]2N[C@H](C1)C2c1ccc(-c2cccc(F)c2)cc1 (some centres not stated) 12.9%, COc1ccccc1-c1ccc([C@@H]2[C@@H]3CN(S(=O)(=O)c4ccc(-c5ccccc5)cc4)C[C@H]2N3)cc1 -95.8%, O=S(=O)(c1ccc(-c2ccccc2)cc1)N1C[C@@H]2N[C@H](C1)[C@@H]2c1ccc(-c2cccnc2)cc1 -89.6%, C[C@@H]1CN([C@H](C)CO)C(=O)c2cc(/C=C/c3ccccc3)cnc2O[C@@H]1CN(C)Cc1cccnc1 3.6% [at 21 µM], COc1cc(CNCCN2CCOCC2)ccc1OCc1ccc(Cl)cc1Cl -59.2%, C[C@@H]1CN([C@H](C)CO)C(=O)c2cc(C#Cc3ccccc3)cnc2O[C@@H]1CN(C)C(=O)c1ccccn1 -6.46%, O=C(CN1C(=O)C2CC=CCC2C1=O)Nc1nccs1 (configuration not stated) -9.37%, CN(C)CCCNC(=O)CC1C[C@H](C(=O)N2CCCCC2)[C@@]2(CCc3ccccc3)c3[nH]c4ccccc4c3CCN2C1=O (some centres not stated) -11.9%, COc1ccc(-n2c(C)c([N+](=O)[O-])c3ccc(O)c(CN(C)C)c32)cc1 -13%, COc1cc(O)c(C(CC(=O)N2CCOCC2)c2ccc(N(C)C)cc2)c(OC)c1 (configuration not stated) 4.72%, CNC[C@H]1Oc2ccc(NC(=O)CCN3CCOCC3)cc2C(=O)N([C@H](C)CO)C[C@H]1C -13.7% [at 21 µM], C=CCN(c1ccc(C(=O)Nc2ccc3c(c2)OCO3)cc1)S(C)(=O)=O 28.3%, N#Cc1ccc(-c2ccc(C3[C@@H]4CN(S(=O)(=O)c5ccc(F)cc5)C[C@H]3N4)cc2)cc1 (some centres not stated) -93.4%, Cc1cccc(S(=O)(=O)N2C[C@@H]3N[C@H](C2)C3c2ccc(-c3ccccc3C)cc2)c1 (some centres not stated) -95.3%, CCCSc1nnc(Sc2nnnn2-c2ccccc2)s1 -36.7%, COc1ccc(CCN2C(=O)c3[nH]nc(-c4ccccc4O)c3C2c2ccccc2)cc1OC (configuration not stated) 9.8%, COc1ccc(CCN2C(=O)CC(C(C)c3ccccc3)C2=O)cc1OC (configuration not stated) 8.2%, CCCCN(C)Cc1c(C)[nH]c2ccccc2c1=O 10.8%, CC1(Cc2ccc(Cl)cc2)C(=O)Nc2ccc(-c3cccnc3)cc21 (configuration not stated) -18.9%, COc1ccccc1-c1ccc([C@@H]2[C@@H](CO)N(C(C)=O)C23CN(C(C)=O)C3)cc1 -6.94%, CO[C@H]1CN(C)C(=O)c2cc(NC(=O)Nc3ccc(Cl)cc3)ccc2OC[C@H](C)NC[C@@H]1C 20.2%, CO[C@H]1CN(C)C(=O)c2ccc(NC(=O)c3ccc(-c4ccccc4)cc3)cc2OC[C@H](C)NC[C@@H]1C 5.16% [at 21 µM], CCc1oc2c(C)c(O)ccc2c(=O)c1-c1ccc2ccccc2n1 12%, CC1CCCN(Cc2c(O)ccc3c4c(c(=O)oc23)CCCC4)C1 (configuration not stated) 50.2%, N#Cc1ccc(Cn2c(=O)c(C#N)c3n(c2=O)CCC3)cc1 -13.7%, CC(C)Cn1cnc2c(N)nc3ccccc3c21 16.5%, Cc1ccccc1NC(=O)Nc1ccccc1Br -20.9%, Cc1cc(C)n(-c2ccc(Cl)c(C(=O)OCC(N)=O)n2)n1 -15%, Cc1ccc(C)c(NC(=O)c2nnn(Cc3ccccc3)c2N)c1 -13.6%, CC(C)(C)c1ccc(CCC2OCC(C[N+]3(C)CCOCC3)O2)cc1 (configuration not stated) 5.53%, Clc1ccccc1CN1CCSCC1 6.01%, COc1ccc(-c2cc(N)n(S(=O)(=O)c3c(F)c(F)c(F)c(F)c3F)n2)cc1OC -103%, O=C(CCSc1nnc(-c2ccc(O)cc2)o1)N1CCOCC1 12.8%, NNS(=O)(=O)c1ccc(Cc2ncc(C(F)(F)F)cc2Cl)s1 33.5%, O=S(=O)(c1ccccc1)c1ncc(C(F)(F)F)cc1Cl -79%, CC(=O)N(c1cccc(C)c1)S(=O)(=O)c1ccc(Cl)cc1 30.1%, CC(C)NC(=O)N(C)C[C@H]1OCc2cnnn2CCCC(=O)N([C@@H](C)CO)C[C@H]1C 7.69%, Oc1ccc(/C=N/Nc2nc(-c3ccc(Cl)cc3)cc(C(F)(F)F)n2)cc1 -17.5%, COc1cccc(OC)c1NC(=O)C1CCCN1C(=O)NCc1ccccc1 (configuration not stated) 2.12%, CCOc1ccc(N(C(=O)Nc2ccccc2)C2=NCCC2)cc1 24.3%, COc1ccc(Cl)cc1NC(=O)CN1CCC(n2nnc3cc(C)ccc32)CC1 12.8%, O=C(CCC1CCCCC1)NCc1cccs1 -11.8%, CCOc1ccc(NS(=O)(=O)c2ccc3c(c2)oc(=O)n3C)cc1 -6.91%, O=C(OCc1ccccc1)N1CCC2CC1c1cc(-c3ccc(F)cc3)ccc12 (configuration not stated) 1.69%, Cn1cccc1C(=O)OCC(=O)Nc1ccc2c(c1)CCC2 10.5%, O=C(Cc1ccc(-n2cccc2)cc1)NCc1cccs1 -20.2%
